From PubChem BioAssay (Tox21)
Where “and” joins values, the source holds several entries; their conditions need not be identical. Equal values may be shown once. Results filed as inconclusive are left out. A number with no mark means an inactive call. Calls of active or inactive are those of the source. Calls come from the whole dose curve; as a rule, active = well fitted cell-killing curve with a large enough effect in the repeat runs; inconclusive = weak or mixed curves, or effect the other way; inactive = flat fitted curve, though single readings scatter.

Assay: qHTS RealTime-Glo MT Cell Viability Assay in HEK293 cells - 32 hour (AID 1224868); note: nearly all actives have a fitted effect of over 50% in size; for activity change, negative = cytotoxic: top concentration of the series differs between compounds
Conditions: RealTime-Glo luminescence; series mostly up to 76.8 µM
Excerpt: National Center for Advancing Translational Sciences [NCATS]
NIH Chemical Genomics Center [NCGC]
U.S. Environmental Protection Agency [EPA]
National Institutes of Environmental Health Sciences [NIEHS]
National Toxicology Program [NTP]
U.S. Food and Drug Administration [FDA]
Measure of cell viability is critical in the cell-base assay. Analysis of cell viability is necessary for the characterization of cell responses to cytotoxic drugs and environmental stress. A RealTime-Glo MT Cell Viability Assay to monitor cell viability in real time of continues cell culture during 40 hours of compound treatment was used to screen Tox21 10K library compounds in Hek293 cells. The RealTime-Glo MT Cell Viability Assay is a nonlytic, homogeneous, bioluminescent method to measure cell viability in real time using a simple, plate-based method. The assay involves adding NanoLuc luciferase and a cell-permeant prosubstrate to cells in culture. Viable cells reduce the proprietary prosubstrate to generate a substrate for NanoLuc luciferase. This substrate diffuses from cells into the surrounding culture medium, where it is rapidly used by the NanoLuc Enzyme to produce a luminescent signal. The signal correlates with the number of viable cells, making the assay well suited for cytotoxicity studies.
Tox21 Assay Protocol Summary:
The mixture of Hek293 cell suspension and reagents were dispensed at 600cells/6 ul/well in 1536-well tissue culture treated black solid bottom plates using a Multidrop dispenser. After the assay plates were incubated at a 37 C/5% CO2 incubator for 5 hours, 23 nL of compounds dissolved in DMSO, positive and negative controls was transferred to the assay plate by a pintool work station. The plates were incubated at 37 C for 40 hours. The luminescence intensity were measured at 0h, 8h, 16h, 24h, 32h and 40h time points using ViewLux plate reader during compound treatment.
% is set by controls: 0 for no effect and ±100 for the full control effect; potency is the fitted concentration of half-maximal effect.

| SMILES | Potency | activity change, negative = cytotoxic |
| --- | --- | --- |
| C[C@@H]1C[C@H]2[C@@H]3CCC4=CC(=O)C=C[C@]4(C)[C@@]3(Cl)[C@@H](O)C[C@]2(C)[C@@]1(OC(=O)c1ccco1)C(=O)CCl | inactive | – |
| CCCCN1CCCC[C@H]1C(=O)Nc1c(C)cccc1C | inactive | – |
| O=C1CCCCCN1SSN1CCCCCC1=O | inactive | – |
| O=[N+]([O-])c1cc([N+](=O)[O-])c2ccc(S(=O)(=O)O)cc2c1O | inactive | – |
| Clc1ccccc1C(c1ccccc1)(c1ccccc1)n1ccnc1 | 21.9 µM (active) and 6.74 µM (active) | – |
| CC(C)(C)c1ccc(C(=O)O)cc1 | inactive | – |
| O=CC=C(c1ccccc1)c1ccccc1 | 17.5 µM (active) | – |
| CCc1cc(Cc2cc(CC)cc(C(C)(C)C)c2O)c(O)c(C(C)(C)C)c1 | 19.5 µM (active) | – |
| CC(NN)c1ccccc1 (stereo not given) | – | 1.03% [at 15.8 µM] |
| CCCCCCOC(=O)c1ccc(O)cc1 | 43.7 µM (active) and 21.9 µM (active) | – |
| CCOC(=O)O[C@H](C)OC(=O)c1ccc2c(c1)cc(C(=O)NC1CCN(C(C)C)CC1)n2Cc1cc(-c2ccc(Cl)s2)on1 | 11.5 µM (active) | – |
| CCCCCCCCCCCCCCCCCC[N+](C)(C)C | 7.79 µM (active) | – |
| CCCC(C)c1ccccc1O (stereo not given) | inactive | – |
| CCC(CN)=C(c1ccccc1)c1ccccc1 | inactive | – |
| CC(C)(C)C(=O)OCOC(=O)C1N2C(=O)CC2S(=O)(=O)C1(C)C (stereo not given) | inactive | – |
| OC1(c2ccc(Cl)c(C(F)(F)F)c2)CCN(CCCC(c2ccc(F)cc2)c2ccc(F)cc2)CC1 | 9.52 µM (active) | – |
| CC(C)(C)CC(C)(C)c1ccc(OCCOCC[N+](C)(C)Cc2ccccc2)cc1 | 12.3 µM (active) and 9.52 µM (active) | – |
| CCCCCCCCCCCC(=O)NCCCN(C)C | 38.9 µM (active) | – |
| COc1cccc(N)c1 | inactive | – |
| O=C(OCC(COC(=O)c1ccccc1)(COC(=O)c1ccccc1)COC(=O)c1ccccc1)c1ccccc1 | 48.9 µM (active) | – |

| SMILES | Potency | activity change, negative = cytotoxic |
| --- | --- | --- |
| Clc1ccc2n[nH]nc2c1 | inactive | – |
| [O-][n+]1ccccc1SSc1cccc[n+]1[O-] | 1.31 µM (active) | – |
| CCCCCCCCCCn1cc[n+](CCCCCCCCCC)c1C | 1.38 µM (active) | – |
| CN(C)C(=O)C1(N2CCCCC2)CCN(CC[C@@]2(c3ccc(Cl)c(Cl)c3)CN(C(=O)c3ccccc3)CCO2)CC1 | 10.2 µM (active) | – |
| N#CC1(c2ccc(F)cc2)CCC(=O)CC1 | inactive | – |
| Cc1ccc(O)c(C(C)(C)C)c1 | inactive | – |
| Cc1cc(N)c(S(=O)(=O)O)cc1Cl | inactive | – |
| O=C(c1ccc(F)cc1)C1CCN(CCn2c(=O)[nH]c3ccccc3c2=O)CC1 | 9.52 µM (active) | – |
| CCCCCCCCCOC(=O)c1ccc(O)cc1 | 38.3 µM (active) | – |
| N=C1N=C(N)c2ccccc21 | 24.5 µM (active) | – |
| CCCCCCCCn1sc(Cl)c(Cl)c1=O | 3.89 µM (active) | – |
| Cc1c(C)c2c(c(C)c1O)CCC(C)(COc1ccc(CC3SC(=O)NC3=O)cc1)O2 (stereo not given) | 38.9 µM (active) | – |
| Cc1oc(-c2ccccc2)nc1CCC(=O)c1ccc(CC2SC(=O)NC2=O)cc1 (stereo not given) | inactive | – |
| CCCCc1oc2ccc(NS(C)(=O)=O)cc2c1C(=O)c1ccc(OCCCN(CCCC)CCCC)cc1 | 9.52 µM (active) | – |
| C[C@@H](NCCCc1cccc(C(F)(F)F)c1)c1cccc2ccccc12 | 23.9 µM (active) | – |
| O=c1[nH]sc2ccccc12 | 30.9 µM (active) | – |
| CCCCCCCCCCCC[N+](C)(C)CCCCCCCCCCCC | 5.49 µM (active) | – |
| CC(C)C(C)(C)C(C)(C)C(C)(C)S | inactive | – |
| O=C1c2c(O)ccc(Nc3ccc(CCO)cc3)c2C(=O)c2c([N+](=O)[O-])ccc(O)c21 | inactive | – |
| CCCCCCCCCCCCCCCC[N+](C)(C)CCN(Cc1ccc(OC)cc1)c1ncccn1 | 0.952 µM (active) | – |
